According to PubChem BioAssay (Tox21):
Inconclusive results are not listed. Calls of active or inactive are those of the source. Unless noted, the call rests on the fitted dose curve; in most records, active means well fitted curve in the direction sought with a large enough effect in the repeat runs; inconclusive means weak or mixed curves; inactive means no such curve, though single readings can be large; an effect the other way counts as inactive or inconclusive.

Experiments:
[1] = molecular target: Thyrotropin receptor (Homo sapiens) (UniProt P16473); experiment: qHTS assay to identify small molecule antagonists of the thyroid stimulating hormone receptor (TSHR) signaling pathway (AID 1259385; calls by dose curve; further: nearly all actives have a fitted effect of over 20% in size)
Thyrotropin receptor (Homo sapiens), sequence (P16473 whole entry, looked up): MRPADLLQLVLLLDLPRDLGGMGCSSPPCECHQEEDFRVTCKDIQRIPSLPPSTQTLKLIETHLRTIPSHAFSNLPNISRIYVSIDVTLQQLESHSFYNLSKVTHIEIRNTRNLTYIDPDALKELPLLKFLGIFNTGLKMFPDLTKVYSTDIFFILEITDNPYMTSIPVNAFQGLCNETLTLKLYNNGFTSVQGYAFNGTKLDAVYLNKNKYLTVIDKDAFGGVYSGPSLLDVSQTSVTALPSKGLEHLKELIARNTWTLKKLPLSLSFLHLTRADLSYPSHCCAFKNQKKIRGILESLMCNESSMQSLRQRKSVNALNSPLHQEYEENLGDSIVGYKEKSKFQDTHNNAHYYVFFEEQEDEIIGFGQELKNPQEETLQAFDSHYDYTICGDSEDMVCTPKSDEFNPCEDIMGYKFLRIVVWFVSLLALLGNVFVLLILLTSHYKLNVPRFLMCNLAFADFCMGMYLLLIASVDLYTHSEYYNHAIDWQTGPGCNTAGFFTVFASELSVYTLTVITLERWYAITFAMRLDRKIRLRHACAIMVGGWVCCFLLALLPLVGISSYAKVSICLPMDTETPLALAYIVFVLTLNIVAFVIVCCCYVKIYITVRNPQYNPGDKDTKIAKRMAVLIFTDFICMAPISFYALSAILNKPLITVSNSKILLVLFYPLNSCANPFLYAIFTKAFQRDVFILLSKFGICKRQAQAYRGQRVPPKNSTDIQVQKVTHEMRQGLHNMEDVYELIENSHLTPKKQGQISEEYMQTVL
Method in brief: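 Antagonist mode: compound-treated TSHR-expressing HEK293 cells were stimulated with 1.5 ng/mL TSH (final) in presence of Ro20-1724 for 30 min at RT. HTRF cAMP detection after 1 h; each compound tested at 15 concentrations, triplicate.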

[2] = molecular target: Progesterone receptor (Homo sapiens) (UniProt P06401); experiment: qHTS assay to identify small molecule agonists of the progesterone receptor (PR) signaling pathway (AID 1346784; calls by dose curve; further: nearly all actives have a fitted effect of over 30% in size)
Progesterone receptor (Homo sapiens), sequence (P06401 whole entry, looked up): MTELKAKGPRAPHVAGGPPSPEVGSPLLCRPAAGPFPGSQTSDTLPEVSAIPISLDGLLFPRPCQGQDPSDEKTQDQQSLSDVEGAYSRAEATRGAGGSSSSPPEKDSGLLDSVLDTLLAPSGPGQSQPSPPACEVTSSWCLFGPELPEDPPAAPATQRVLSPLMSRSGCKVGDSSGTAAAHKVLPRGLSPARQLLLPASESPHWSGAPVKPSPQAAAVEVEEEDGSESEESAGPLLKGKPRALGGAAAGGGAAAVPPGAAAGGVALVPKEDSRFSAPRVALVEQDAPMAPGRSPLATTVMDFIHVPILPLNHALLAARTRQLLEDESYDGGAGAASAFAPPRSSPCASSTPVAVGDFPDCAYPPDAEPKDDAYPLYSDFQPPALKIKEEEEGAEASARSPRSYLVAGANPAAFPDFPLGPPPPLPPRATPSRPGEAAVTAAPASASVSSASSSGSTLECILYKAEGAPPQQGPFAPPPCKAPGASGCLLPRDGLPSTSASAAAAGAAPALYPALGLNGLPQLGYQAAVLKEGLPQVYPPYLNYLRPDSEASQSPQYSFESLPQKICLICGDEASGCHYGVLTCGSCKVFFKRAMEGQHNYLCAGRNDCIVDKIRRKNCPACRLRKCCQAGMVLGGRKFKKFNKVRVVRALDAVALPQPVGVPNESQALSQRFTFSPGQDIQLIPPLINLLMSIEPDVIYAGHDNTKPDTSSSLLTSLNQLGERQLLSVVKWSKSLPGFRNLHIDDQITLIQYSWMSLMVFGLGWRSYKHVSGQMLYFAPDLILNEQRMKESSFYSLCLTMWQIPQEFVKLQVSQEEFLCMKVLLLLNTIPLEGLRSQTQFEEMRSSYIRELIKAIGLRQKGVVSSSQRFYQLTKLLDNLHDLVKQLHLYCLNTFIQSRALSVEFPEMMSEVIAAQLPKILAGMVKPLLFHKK
Method in brief: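 Cells (PR-UAS-bla HEK 293T, GripTite) were plated in assay medium containing 2% charcoal-stripped FBS and incubated 6 hr. Test compounds in DMSO were added for 16 hr at 37C. FRET substrate was then loaded for 2 hr at room temperature before fluorescence reading.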

[3] = molecular target: Progesterone receptor (Homo sapiens) (UniProt P06401); experiment: qHTS assay to identify small molecule antagonists of the progesterone receptor (PR) signaling pathway (AID 1346795; active means well fitted inhibition curve with a large enough effect in the signal ratio in the repeat runs, not every such curve was filed as active; the % refers to the signal ratio)
Method in brief: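 Antagonist mode: compounds tested against 1 nM (final) promegestone stimulation in HEK293T cells expressing PR-UAS-bla reporter, 16 hr at 37C, 5% CO2; beta-lactamase activity detected via B/G FRET substrate after 2 hr at room temperature.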

[4] = qHTS assay to identify small molecule antagonists of the progesterone receptor (PR) signaling pathway - cell viability counter screen (AID 1346798); further: series mostly up to about 92 µM; nearly all actives have a fitted effect of over 50% in size
Method in brief: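 Counter screen for cytotoxicity: viability of PR-UAS-bla HEK293T cells was measured with CellTiter-Glo luminescence following 16 hr compound exposure in the presence of R5020.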

[5] = qHTS assay to identify small molecule agonists of the progesterone receptor (PR) signaling pathway - cell viability counter screen (AID 1346799; calls by dose curve; further: nearly all actives have a fitted effect of over 45% in size)
Method in brief: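 Cells (PR-UAS-bla HEK293T) are plated at 3,000/well in 2% charcoal-stripped FBS medium, rested 6 hr, dosed and incubated 16 hr at 37C. CellTiter-Glo is then added and luminescence measured after 30 min at room temperature.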

[6] = qHTS assay to identify small molecule antagonists of the TGF-beta/Smad signaling pathway - cell viability counter screen (AID 1346824); further: nearly all actives have a fitted effect of over 50% in size
Method in brief: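 Cytotoxicity counter-screen run in the same wells as the beta-lactamase Smad reporter read: CellTiter-Glo luminescence after 30 min at room temperature. HEK 293T SBE-bla cells had 5 hr compound exposure at 37 C with TGF-beta1 (0.25 ng/mL stock).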

[7] = qHTS assay to identify small molecule agonists of the TGF-beta/Smad signaling pathway - cell viability counter screen (AID 1346829); further: top concentration of the series differs between compounds; nearly all actives have a fitted effect of over 45% in size
Method in brief: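 In parallel with the Smad reporter read, viability of HEK 293T cells stably carrying SBE-bla is quantified by ATP luminescence following 5 hr compound treatment.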

[8] = qHTS assay to identify small molecule agonists of the TGF-beta/Smad signaling pathway (AID 1346859; active means well fitted activation curve with a large enough effect in the signal ratio in the repeat runs, not every such curve was filed as active; the % refers to the signal ratio; further: series mostly up to about 77 µM)
Method in brief: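 Reporter line: HEK 293T with stably integrated SBE-controlled beta-lactamase. Compound exposure lasts 5 hr at 37 C and 5% CO2; substrate loading follows for 2 hr at room temperature, with emission read at 460 and 530 nm.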

[9] = molecular target: Thyrotropin-releasing hormone receptor (Homo sapiens) (UniProt P34981); experiment: qHTS assay to identify small molecule antagonists of the thyrotropin-releasing hormone receptor (TRHR) signaling pathway (AID 1346877; active means well fitted inhibition curve with a large enough effect in the repeat runs, not every such curve was filed as active; further: series mostly up to about 51 µM)
Thyrotropin-releasing hormone receptor (Homo sapiens), sequence (P34981 whole entry, looked up): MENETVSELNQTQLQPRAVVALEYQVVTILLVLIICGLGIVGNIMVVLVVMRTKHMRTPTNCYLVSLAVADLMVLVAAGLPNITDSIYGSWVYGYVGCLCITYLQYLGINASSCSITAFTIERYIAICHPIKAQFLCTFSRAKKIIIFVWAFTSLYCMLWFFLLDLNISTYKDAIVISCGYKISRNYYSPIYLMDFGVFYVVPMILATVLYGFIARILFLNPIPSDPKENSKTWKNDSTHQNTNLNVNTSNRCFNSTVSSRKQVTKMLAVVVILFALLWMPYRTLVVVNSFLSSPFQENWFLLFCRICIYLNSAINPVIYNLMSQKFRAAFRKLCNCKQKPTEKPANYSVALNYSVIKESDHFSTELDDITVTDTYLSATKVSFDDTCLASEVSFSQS
Method in brief: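 Human TRHR in HEK293 cells; inhibition of the intracellular calcium rise triggered by 1 nM TRH was followed by fluorescence over 3 min. Compounds were run at 15 concentrations, three replicates each.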

[10] = qHTS assay to identify small molecule agonists of the estrogen receptor alpha (ER-alpha) signaling pathway in the presence of an antagonist - cell viability counter screen (AID 1259386);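 further: series mostly up to about 92 µM; cells exposed to compounds for 22 h at 37 °C before the viability read; nearly all actives have a fitted effect of over 30% in size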
Method in brief: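 Steps: 5-day stripped-FBS culture; seed and incubate 24hr; add ICI-182,780 (10.0nM final); pin 15-point compound titration; incubate 22hr at 37C; add CellTiter-Fluor at 21hr; read fluorescence.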

Measured: Potency

Cc1ccc(-c2nc3ccc(C)cn3c2CC(=O)N(C)C)cc1
not listed: [10]
inactive: all other assays above

CC[C@H](N)c1ccccc1
inactive: [1] | [3] | [4] | [5] | [6] | [7]

CNC(=O)Oc1cc(C)c(N(C)C)c(C)c1
inactive: [1] | [2] | [4] | [5] | [6] | [9]

CS(=O)(=O)Cl
not listed: [3] | [10]
inactive: all other assays above

CC(Cc1ccccc1)NCCn1cnc2c1c(=O)n(C)c(=O)n2C (stereo not given)
not listed: [10]
inactive: all other assays above

COc1ccccc1OC
not listed: [7] | [8] | [10]
inactive: all other assays above

ClCCCCCCCl
not listed: [3] | [4] | [10]
inactive: all other assays above

CS(=O)(=O)c1ccc(C(=O)C2C(=O)CCCC2=O)c(Cl)c1COCC(F)(F)F
not listed: [10]
inactive: all other assays above

CCCN1CCC[C@@H]2Cc3[nH]ncc3C[C@H]21
not listed: [10]
inactive: all other assays above

CCCN1CCC[C@@H]2Cc3nc(N)ncc3C[C@H]21
not listed: [8] | [10]
inactive: all other assays above

O=C(CCl)NCO
not listed: [5] | [10]
inactive: all other assays above

Oc1ccc2c3c1O[C@H]1[C@@H](O)C=C[C@H]4[C@@H](C2)NCC[C@@]341
inactive: [2] | [3] | [4] | [6] | [8]

CN(C)C1CCCCC1
not listed: [1] | [10]
inactive: all other assays above

Cn1c(CCCC(=O)O)nc2cc(N(CCCl)CCCl)ccc21
not listed: [1] | [3]
inactive: all other assays above

CC1=C2[C@H]3OC(=O)[C@@H](C)[C@@H]3CC[C@@]2(C)C=CC1=O
not listed: [1]
inactive: all other assays above

CCN(CCO)CCn1c(Cc2ccccc2)nc2c1c(=O)n(C)c(=O)n2C
not listed: [1]
inactive: all other assays above

CC(C)[C@]12CC(=O)[C@H](C)[C@H]1C2
inactive: [10] | [2] | [5] | [6] | [7] | [8]

CCNP(=S)(OC)O/C(C)=C/C(=O)OC(C)C (stereo not given)
not listed: [1] | [3] | [6]
inactive: all other assays above

CC(C)(C)c1cc(O)ccc1O
inactive: [2] | [3] | [6] | [9]

Cc1ccc2cc(C)ccc2c1
not listed: [1]
inactive: all other assays above

CN(C)CCc1c[nH]c2cccc(OP(=O)(O)O)c12
not listed: [1] | [10]
inactive: all other assays above

CCOc1cc(OP(=S)(OC)OC)nc(CC)n1
not listed: [1] | [7]
inactive: all other assays above

COc1ccc2c(C(=O)c3ccc(Cl)cc3)c(C)n(CC(=O)O)c2c1
not listed: [1] | [8]
inactive: all other assays above
